From ChEMBL document CHEMBL1201862, “PubChem BioAssay data set” (2004) come the findings set out here.

Among all 400,000 compounds or so, about 2,100 (0.53%) were called active. Inconclusive results (about 14%) are left out. The sample holds actives, similar compounds and a random draw of the others, so the mix is not that of the screen. No rule for the calls is given here.

In this assay the target is Ataxin-2 (Homo sapiens) (UniProt Q99700). Kind of assay: qHTS for Inhibitors of ATXN expression. The format is functional.
Chain of Ataxin-2 (Homo sapiens) (Q99700 whole entry): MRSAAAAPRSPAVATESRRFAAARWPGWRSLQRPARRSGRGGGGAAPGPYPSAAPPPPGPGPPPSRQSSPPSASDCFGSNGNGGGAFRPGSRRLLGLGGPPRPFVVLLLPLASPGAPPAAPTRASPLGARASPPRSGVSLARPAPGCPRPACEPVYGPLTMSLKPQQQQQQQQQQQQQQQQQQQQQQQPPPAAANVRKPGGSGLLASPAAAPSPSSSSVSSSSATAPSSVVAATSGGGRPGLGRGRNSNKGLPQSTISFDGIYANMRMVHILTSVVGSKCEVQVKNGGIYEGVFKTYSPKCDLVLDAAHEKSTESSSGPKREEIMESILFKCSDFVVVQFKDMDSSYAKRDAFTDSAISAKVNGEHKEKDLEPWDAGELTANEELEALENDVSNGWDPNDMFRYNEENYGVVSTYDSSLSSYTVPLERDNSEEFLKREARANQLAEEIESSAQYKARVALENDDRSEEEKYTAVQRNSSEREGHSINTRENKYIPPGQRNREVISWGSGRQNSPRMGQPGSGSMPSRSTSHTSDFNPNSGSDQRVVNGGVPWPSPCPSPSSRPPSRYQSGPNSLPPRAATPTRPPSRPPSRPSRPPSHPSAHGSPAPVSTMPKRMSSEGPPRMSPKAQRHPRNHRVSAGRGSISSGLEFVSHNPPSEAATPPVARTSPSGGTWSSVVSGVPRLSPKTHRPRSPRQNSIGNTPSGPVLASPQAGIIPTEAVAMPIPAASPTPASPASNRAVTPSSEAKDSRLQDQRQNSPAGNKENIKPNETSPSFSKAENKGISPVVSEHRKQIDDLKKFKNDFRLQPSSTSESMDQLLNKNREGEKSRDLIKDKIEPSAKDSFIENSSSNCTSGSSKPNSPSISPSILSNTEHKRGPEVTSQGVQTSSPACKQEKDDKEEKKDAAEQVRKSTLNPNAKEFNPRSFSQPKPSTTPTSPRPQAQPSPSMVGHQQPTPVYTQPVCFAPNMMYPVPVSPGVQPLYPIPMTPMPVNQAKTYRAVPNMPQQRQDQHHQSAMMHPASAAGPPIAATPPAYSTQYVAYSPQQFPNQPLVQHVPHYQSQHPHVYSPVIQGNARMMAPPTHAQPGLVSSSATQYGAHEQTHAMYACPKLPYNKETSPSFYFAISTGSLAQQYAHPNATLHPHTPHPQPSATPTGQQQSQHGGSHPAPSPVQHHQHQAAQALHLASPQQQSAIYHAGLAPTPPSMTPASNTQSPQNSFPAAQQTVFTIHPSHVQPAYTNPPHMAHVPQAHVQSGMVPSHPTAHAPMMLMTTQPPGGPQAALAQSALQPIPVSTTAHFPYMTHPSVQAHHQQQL
With `CC(=O)NC(Cc1ccccc1C)C(=O)NC1CCN(C(=O)NCc2ccccc2)CC1` (centres undefined), the Potency entry is “inactive”.

Consider `O=C(Nc1ccc(N2CCOCC2)c(Cl)c1)c1cc2ccccc2o1`, for which the Potency was 39.8 µM (active). The result for `O=C(COC(=O)c1c(F)cccc1F)NC(=O)NCc1ccccc1` reads “inactive”; that for `O=c1c(-c2nc3ccccc3s2)cccn1Cc1ccc(Cl)c(Cl)c1`, “inactive”. The result for `CCSc1nnc(NC(=O)CSc2nc3c(cc2C#N)CCCC3)s1` reads “inactive”; that for `Cc1cc(=O)oc2c(CN3CC(C)OC(C)C3)c(O)c(Cl)cc12` (centres undefined), “inactive”. The result for `COc1ccc(OC)c(-c2noc(CSc3nnc(Cc4ccccc4)n3-c3cccc(C)c3)n2)c1` reads 22.4 µM (active); that for `CC1C/C(=N\NC(=O)c2ccc([N+](=O)[O-])cc2)CC(C)(C)C1` (centres undefined), “inactive”; that for `Cn1c(C(=O)NC2CCCCC2)cc2c(=O)n3ccccc3nc21`, “inactive”. As for `CC1CCN(S(=O)(=O)N2CCN(C(=O)c3ccc4c(c3)OCO4)CC2)CC1`, the Potency entry was “inactive”.

With `Cc1cc2c(cc1C)C(=O)C(=O)N2`, the Potency entry was “inactive”. With `COC(=O)c1cc(=O)nc(NN=C2c3ccccc3-c3ccccc32)s1`, the Potency was 14.1 µM (active). The same measure for `CN(C)c1nc(NC(C)(C)C)nc(SCC(=O)Nc2ccccc2)n1`: “inactive”. Consider `Fc1ccccc1N1CC(c2ccccc2)C(c2cccs2)=N1` (centres undefined), for which the Potency result was “inactive”. The same measure for `Cc1ccc(CNc2nc(NCC3CC3)nc3ccsc23)c(C)c1`: 39.8 µM (active); for `COc1ccc(OC)c(S(=O)(=O)Nc2ccc3c(c2)OCCO3)c1`: “inactive”. The same measure for `CCn1cc2nc(SCc3cccc(OC)c3)n(Cc3ccc(Cl)cc3)c(=O)c2n1`: “inactive”.

For the molecule `CCOC(=O)c1cc2c(=Cc3ccc(N(C)C)cc3)c3ccccc3n2[n+]1C`, the Potency is 13.4 µM (active).

In the case of `COc1cc(/C=C/C(=O)OCC(=O)Nc2ccc([N+](=O)[O-])cc2)ccc1O`, the Potency result is “inactive”. The result for `O=C(Nc1cccc(OC(F)(F)F)c1)C1Cc2c(-c3ccc4c(c3)OCO4)ccnc2O1` (centres undefined) reads 39.8 µM (active); that for `CCN(CC)Cc1cc(O)c(CN(CC)CC)cc1O`, “inactive”; that for `CC(C)(CNC(=O)c1ccc(S(=O)(=O)Nc2cccc(C(F)(F)F)c2)cc1)N1CCOCC1`, “inactive”. The same measure for `CC1CCc2nc(/C(C#N)=C/c3ccncc3)sc2C1` (centres undefined): “inactive”; for `CCCCc1c(-c2ccccc2OC)ncn1CCc1ccc(OC)cc1`: 39.8 µM (active). The same measure for `CCn1nc(NC(=O)c2ccco2)c2cc3ccccc3nc21`: “inactive”; for `CCOC(=O)CNC(=O)Cn1cnc2c(cnn2-c2ccc(C)cc2)c1=O`: “inactive”.

Regarding `COc1cc2nc(N(CCCN(C)C)C(=O)c3ccc(C(=O)c4ccccc4)cc3)sc2cc1OC`, the Potency was 44.7 µM (active). The same measure for `O=C(CC[C@H]1O[C@@H](n2ccc(=O)[nH]c2=O)[C@H](O)[C@@H]1O)N[C@H](Cc1ccccc1)C(=O)NCCCN1CCCC1=O`: “inactive”; for `O=C(CSc1nnc(NC(=O)c2ccccc2[N+](=O)[O-])s1)NC1CCCC1`: “inactive”. The result for `CCCn1/c(=N\C(C)=O)c(C(=O)OCC)cc2c(=O)n3ccccc3nc21` reads “inactive”.

As for `NC(=O)c1nsc(C(=O)N(c2cccc(F)c2)C(C(=O)NCc2ccccc2)c2ccc(O)cc2)c1N` (centres undefined), the Potency result was “inactive”.

As for `O=c1oc2cc(O)ccc2cc1-c1nc2c(s1)CCc1ccccc1-2`, the Potency entry was “inactive”. The result for `Cc1cccc(/C=N/NC(=O)c2cc(Br)ccc2O)n1` reads “inactive”. The same measure for `O=C(c1ccc(Br)cc1)C(CN1CCOCC1)c1ccccc1` (centres undefined): 29.9 µM (active).

Take `COc1ccc(C2=Nc3nc(-c4ccccc4)cn3C(c3ccc(OC)cc3)C2)cc1` (centres undefined): the Potency result is “inactive”. Take `CCCCN(C)C1=CC2=CC(=C(C#N)C#N)CCC2CC1` (centres undefined): the Potency result was “inactive”. The same measure for `CC1CCC(NC(=O)CN2C(=O)C3CC=CCC3C2=O)CC1` (centres undefined): “inactive”.

In the case of `Cn1cc(C(=O)N/N=C/C(Br)=C/c2ccccc2)ccc1=O`, the Potency is 15.8 µM (active). The result for `O=c1cc(CN2CCN(S(=O)(=O)c3cccc(Cl)c3)CC2)c2ccc(O)cc2o1` reads “inactive”; that for `CCOc1ccc2nc(NCCCNS(=O)(=O)c3ccc(C)cc3)c(C#N)cc2c1`, “inactive”. The same measure for `C=CCOc1ccc(C2C(C(=O)c3ccco3)=C(O)C(=O)N2c2nnc(C)s2)cc1` (centres undefined): “inactive”; for `C[C@H](CO)N1C[C@H](C)[C@@H](CN(C)C(=O)Nc2ccccc2)Oc2c(NC(=O)Nc3ccc(C(F)(F)F)cc3)cccc2C1=O`: 39.8 µM (active); for `CCOC(=O)C1C(C(=O)NN)C1C(=O)Nc1ccccc1` (centres undefined): “inactive”.

Regarding `COCc1cc(C)nc(SCC(=O)Nc2nc(C)cs2)c1C#N`, the Potency result was “inactive”. The same measure for `CCOC(=O)C(=Cc1ccc(-n2ccnc2)cc1)C(=O)OCC`: 25.1 µM (active); for `CC(C)=CC(=O)N1CCC(N2CCC(C(=O)N3CCOCC3)CC2)CC1`: “inactive”; for `CC(=O)N1CCN(Cc2nc(O)c3c(-c4ccccc4)csc3n2)CC1`: “inactive”. The result for `CC(=O)c1ccc(-c2cnc3c(NC=O)cc(-c4ccccc4Oc4ccccc4)cn23)cc1` reads “inactive”. The same measure for `N#C/C(=C\c1cccnc1)c1nc2c(s1)CCCC2`: “inactive”; for `Oc1ncnc(O)c1C(c1ccc(F)cc1)c1c(O)ncnc1O`: “inactive”; for `CCOC(=O)c1cnc(-n2nc(C)cc2C)nc1Nc1ccc(O)cc1`: “inactive”.

As to `N#Cc1ccc(C(=O)OCC(=O)Nc2cccnc2Cl)cc1`, the Potency result is “inactive”. The result for `Cc1cccc(NC(=O)c2[nH]cnc2C(=O)N[C@@H](Cc2ccccc2)C(=O)OC(C)(C)C)c1` reads 39.8 µM (active). The result for `CCOCCCNC(=O)C(NC(=O)c1ccc2c(c1)OCO2)c1ccc(Cl)cc1` (centres undefined) reads “inactive”; that for `c1ccc(N/N=C(\Cc2ncc[nH]2)c2ccccc2)cc1`, “inactive”; that for `CNc1cc(C)c(C#N)c2nc3ccccc3n12`, “inactive”. The result for `COc1cccc(/C=C/c2nc(C#N)c(N3CCCCCC3)o2)c1` reads “inactive”.

As to `CCCCc1c(-c2ccc(OC)c(OC)c2)ncn1CCc1ccccc1OC`, the Potency was 22.4 µM (active).

`Cc1cc(O)nc2c1c(-c1ccccc1)nn2C`: the Potency result was “inactive”. The result for `CCCCN(C)CC(O)Cn1cc(/C=C/C(=O)c2ccc(C)cc2)c2ccccc21` (centres undefined) reads “inactive”.

Consider `CC(=O)c1c(C)[nH]c(C(=O)CN2C(=O)NC(C)(CCC(C)C)C2=O)c1C` (centres undefined), for which the Potency result was “inactive”.

Turning to `CCc1cc2c(CN3CCN(CC)CC3)cc(=O)oc2cc1O`, the Potency result is “inactive”. The same measure for `CC(C)Nc1nc(NCCOc2ccccc2Cl)c2sccc2n1`: 22.4 µM (active); for `O=C(CCNC(=O)c1ccc([N+](=O)[O-])cc1)Nc1nccs1`: “inactive”.
